# Screens: PubChem, National Center for Advancing Translational Sciences (NCATS)
# Pf growth 96h – inhibits malaria parasite growth, 96 h. P. falciparum luciferase reporter growth, 96 h. 320,000 tested, 6.9% active. Potency, µM (top dose mostly 28.7 µM), for inactives: top-dose activity change, negative = inhibition, most hits filed as inhibitors; also: potency is read from the fitted curve at half-maximal effect; % is scaled to controls: 0 for no effect and ±100 for the full control effect
#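 Luminescence readout: decreased luciferase signal marks inhibited growth of reporter-expressing P. falciparum in infected red cells (2% hematocrit, 0.05% parasitemia final), exposed to compound two generations (96 h, 37 C, 5% CO2).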
# Shiga inhibitor – Shiga toxin inhibition | Vero cells, Shiga toxin protein synthesis inhibition reporter | inhibition, % at 38.7 µM | 290,000 tested, 9.2% active | AID 2315; in the data active = inhibition mostly above about 28%, no sharp cut-off; inactive = mostly below about 43%; also: 0% is about no effect
# Marburg entry inh – inhibitors of Marburg virus binding or cell entry. Marburg virus pseudotyped entry inhibition, cell reporter. Potency, µM (highest dose often 37.8 µM), without a hit: top-dose activity change, negative = inhibition, most hits filed as inhibitors. 300,000 tested, 1.8% active; calls by dose curve; tested in HEK293 cells; also: potency is read from the fitted curve at half-maximal effect; % is scaled to controls: 0 for no effect and ±100 for the full control effect
# Pf growth 48h – P. falciparum growth inhibition at 48 hours (one generation); P. falciparum luciferase growth in erythrocytes, 48 h; 310,000 tested, 5.9% active; Potency, µM (titrated, usually from 28.7 µM), without a hit: at the top dose activity change, negative = inhibition, most hits filed as inhibitors; also: potency is read from the fitted curve at half-maximal effect; % is scaled to controls: 0 for no effect and ±100 for the full control effect
#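 Read-out is firefly luciferase luminescence from an integrated reporter in P. falciparum, so falling signal marks reduced parasite growth. Infected erythrocytes were at 2% hematocrit and 0.1% parasitemia (final) in Albumax-supplemented RPMI 1640.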
# Cycloheximide cs – affects cycloheximide protein synthesis inhibition readout, counter-screen | cell reporter, cycloheximide protein synthesis inhibition counterscreen | max response, % | 300,000 tested, 12% active; in the data active = max response mostly above about 13%, no sharp cut-off; inactive = mostly below about 14%; also: read at 38.3 µM for the half of the compounds with a filed dose; 0% is about no effect
# LASV entry inh – blocks Lassa virus binding to or entry into cells | Potency, µM (highest dose often 37.9 µM), inactives show at the top dose activity change, negative = inhibition, hits mostly inhibitors | Lassa virus pseudotype entry inhibition, cell reporter | 300,000 tested, 1.2% active | AID 540256; calls by dose curve; tested in HEK293 cells; also: potency is read from the fitted curve at half-maximal effect; % is scaled to controls: 0 for no effect and ±100 for the full control effect; nearly all actives have a fitted effect of over 50% in size
# Numbers without * were called inactive; u = inconclusive; x = not tested or not shown; [ ] = dose if it differs, or a comment. The list is not random: actives were taken first. Their share in the collection is about 19%. Unless noted, calls follow the shape of the dose curve; as a rule, active = well fitted inhibition curve with a large enough effect; inconclusive = small, poorly fitted or top-dose-only effect, or another doubt; inactive = no such curve, though single readings can be large or run the other way.
SMILES,Pf growth 96h,Shiga inhibitor,Marburg entry inh,Pf growth 48h,Cycloheximide cs,LASV entry inh
O=C(CCSc1ccccc1)Nc1ncccn1,-13%,5,20%,27%,30*,16%
Cc1ccc(O)c(NC(=O)c2cc([N+](=O)[O-])ccc2Cl)c1,30%,26,-18%[46.1 µM],9.3µM*,13,-20%
Cc1cc2nc(-c3ccc(SCC(=O)Nc4ccc(S(=O)(=O)NC5CC5)cc4)nc3)[nH]c2cc1C,45%,70*,4.5µM*,u,46*,u
O=C(CSc1nnnn1-c1ccccc1)c1ccc(O)cc1O,10%,50,x,31%,14*,x
O=C(CSc1ccc(-c2ccccc2)nn1)Nc1ccc2c(c1)OCCO2,98%,74*,u,79%,79*,u
N#CC(C#N)=NNc1ccc(S(=O)(=O)N2CCCCC2)cc1,u,-3,u,-22%,-2,0%
CCOC(=O)C1CCCN(C(=O)CC(C)c2ccccc2)C1 (stereo unspecified),-15%,169*,u,116%,101*,15%
Nc1c(C(=O)NC2CCCC2)c2nc3ccccc3nc2n1/N=C/c1ccco1,1%,-4,-5%,x,1,-12%
CN(C)c1nc(N)nc(/C(C#N)=C/C2CC3C=CC2C3)n1 (stereo unspecified),-1%,23,-7%[46.1 µM],u,13,2%
COc1ccc(C(=O)Nc2nnc(SCC(=O)NCc3ccco3)s2)c(OC)c1,16%,33*,x,94%,35*,x
Cc1nn(C)c(C)c1CNC(=O)c1cc2n(n1)C(C(F)(F)F)CC(c1cccs1)N2 (stereo unspecified),7.4µM*,-4,-29%,-6%,-2,-14%
CCCCn1c(N)c(N(CC(C)C)C(=O)c2cc(-c3ccc(F)cc3)nc3ccccc23)c(=O)[nH]c1=O,u,x,u,12µM*,x,u
CN1C(=O)c2ccccc2N(C)C1c1ccccc1Cl (stereo unspecified),-29%,0,-6%[46.1 µM],17%,-5,-2%
CCC(C)NC(=O)c1sc2nc3n(c(=O)c2c1C)CCC3 (stereo unspecified),x,x,x,x,x,9%[46.1 µM]
COc1ccc(NC(=O)N2CCc3nc(COc4ccccc4)c4c(c3C2)CO[C@@H](C)C4)cc1,x,x,-19%[14.2 µM],x,x,x
CNc1oc(-c2cccc3ccccc23)nc1C#N,16%,64,2%,44%,5,u
COc1ccc(CCNC(=O)C2=COCCO2)cc1,90%,66*,19%,70%,24*,-1%
O=C(COc1ccc(Br)cc1)NNC(=O)c1cc(S(=O)(=O)N2CCOCC2)ccc1Cl,x,x,-6%,x,x,1%
COc1ccc(-n2c(CNc3ccc(C)cc3)nnc2SCC(=O)Nc2nc(-c3ccccc3)cs2)cc1,102%,-8,u,18%,13,-10%
Cc1ccc(NC(=O)c2c(C)oc3ccc(O)c(CN4CCOCC4)c23)cc1,x,x,-9%[46.1 µM],x,x,7%[46.1 µM]
COc1cccc(NC(=O)C(NCCC(C)C)c2ccccc2)c1 (stereo unspecified),u,-16,-25%,x,-1,-15%
Cc1cc(C(=O)COC(=O)CNC(=O)c2ccccc2)c(C)n1CC1CCCO1 (stereo unspecified),243%,134*,-6%[46.1 µM],330%,26*,14%
CCOc1ccc(-c2nnc(N(CC)C(=O)C3CCC3)s2)cc1,6.6µM*,53*,u,u,28*,u
O=C(Nc1ccc2c(c1)OCCO2)C1CCN(C(=O)c2ccc(Cl)cc2)CC1,-11%,48*,u,1%,30*,u
Cc1nc2ccccn2c1C(=O)NN=C1CCCC1,6%,-5,9%,u,7,11%
CNC(=O)N/N=C(\N)c1ccccn1,68%,37,x,58%,19*,x
N=c1nc(N)nc2n1NC(c1ccc(F)cc1)=CS2,u,47,u,10%,20*,u
NNc1nc2c(Cl)c(Cl)ccc2s1,-8%,30*,25%,2%,25*,7%
